Test results from PubChem BioAssay (NCATS).
Records with an inconclusive call do not appear. Activity calls are given as the source filed them. Unless noted, calls come from the whole dose curve; as a rule, active = well fitted curve in the direction sought with a large enough effect; inconclusive = small, poorly fitted or top-dose-only effect, or another doubt; inactive = no such curve, though single readings can be large; an effect the other way counts as inactive or inconclusive.

Tests used:
[1] = target: Cytochrome P450 3A4 (Homo sapiens) (UniProt P08684); experiment: qHTS Assay for Inhibitors and Substrates of Cytochrome P450 3A4 (AID 884); note: potency is the fitted concentration of half-maximal effect; nearly all actives have a fitted effect of over 50% in size
Cytochrome P450 3A4 (Homo sapiens), sequence (P08684 whole entry, looked up): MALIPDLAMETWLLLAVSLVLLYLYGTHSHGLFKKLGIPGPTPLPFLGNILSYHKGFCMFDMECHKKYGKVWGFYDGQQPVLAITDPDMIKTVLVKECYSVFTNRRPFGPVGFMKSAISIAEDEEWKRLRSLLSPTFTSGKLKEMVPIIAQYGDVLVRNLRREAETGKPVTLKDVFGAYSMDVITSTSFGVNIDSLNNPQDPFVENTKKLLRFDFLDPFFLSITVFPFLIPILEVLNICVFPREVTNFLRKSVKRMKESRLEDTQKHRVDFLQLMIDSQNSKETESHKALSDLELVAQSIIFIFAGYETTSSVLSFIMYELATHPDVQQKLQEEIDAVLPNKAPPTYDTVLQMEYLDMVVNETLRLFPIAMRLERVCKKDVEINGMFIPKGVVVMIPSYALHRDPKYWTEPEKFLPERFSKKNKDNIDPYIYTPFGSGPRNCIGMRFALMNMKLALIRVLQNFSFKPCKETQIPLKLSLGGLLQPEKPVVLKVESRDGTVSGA
In short: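 Luminescent readout of luciferin produced by CYP3A4 (20 nM) dealkylation of Luciferin-PPXE, 25 uM (its KM). NADPH-driven reaction ran 60 min at RT after 10 min compound preincubation; data scaled to 57 uM ketoconazole as 100% inhibition.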

[2] = Confirmation and Secondary Assay for Modulators of Hemoglobin Beta Chain Splicing at IVS2 654 locus (AID 910);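 note: HeLa cells stably carrying EGFP split by mutant beta-globin IVS2-654 intron; % of control where 0% means no effect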
In short: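 HeLa cells stably expressing EGFP interrupted by β-globin IVS2-654 intron, seeded overnight in Opti-MEM/2% FCS, then treated 2 days at 37 °C. Restored splicing read as total peak GFP intensity per well by laser scanning cytometry (488 nm excitation, 500–520 nm emission); 500 nM antisense PNA as control.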

[3] = Confirmation and Secondary Assay for Modulators of Hemoglobin Beta Chain Splicing at IVS2 705 locus (AID 930);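 note: HeLa cells stably expressing the EGFP-705 splicing reporter; % of control where 0% means no effect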
In short: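 Restored EGFP fluorescence after 2-day compound exposure reports splicing correction in IVS2-705 EGFP reporter HeLa cells; positive control was 500 nM splice-blocking PNA oligo. Signal measured as well total peak GFP intensity (488 nm excitation).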

[4] = target: Rap guanine nucleotide exchange factor 3 (Homo sapiens) (UniProt O95398); experiment: Confirmatory qHTS for antagonist of cAMP-regulated guanine nucleotide exchange factor 3 (EPAC1) (AID 1645880); details: EPAC1 Rap1B-BODIPY-GDP exchange, fluorescence; activity, negative = inhibition: at 115 µM (top of the series); note: nearly all actives have a fitted effect of over 55% in size; note: potency is the fitted concentration of half-maximal effect;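 for activity, negative = inhibition: plate controls were DMSO only for no effect and full effect of the ATA control for full effect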
Rap guanine nucleotide exchange factor 3 (Homo sapiens), sequence (O95398 whole entry, looked up): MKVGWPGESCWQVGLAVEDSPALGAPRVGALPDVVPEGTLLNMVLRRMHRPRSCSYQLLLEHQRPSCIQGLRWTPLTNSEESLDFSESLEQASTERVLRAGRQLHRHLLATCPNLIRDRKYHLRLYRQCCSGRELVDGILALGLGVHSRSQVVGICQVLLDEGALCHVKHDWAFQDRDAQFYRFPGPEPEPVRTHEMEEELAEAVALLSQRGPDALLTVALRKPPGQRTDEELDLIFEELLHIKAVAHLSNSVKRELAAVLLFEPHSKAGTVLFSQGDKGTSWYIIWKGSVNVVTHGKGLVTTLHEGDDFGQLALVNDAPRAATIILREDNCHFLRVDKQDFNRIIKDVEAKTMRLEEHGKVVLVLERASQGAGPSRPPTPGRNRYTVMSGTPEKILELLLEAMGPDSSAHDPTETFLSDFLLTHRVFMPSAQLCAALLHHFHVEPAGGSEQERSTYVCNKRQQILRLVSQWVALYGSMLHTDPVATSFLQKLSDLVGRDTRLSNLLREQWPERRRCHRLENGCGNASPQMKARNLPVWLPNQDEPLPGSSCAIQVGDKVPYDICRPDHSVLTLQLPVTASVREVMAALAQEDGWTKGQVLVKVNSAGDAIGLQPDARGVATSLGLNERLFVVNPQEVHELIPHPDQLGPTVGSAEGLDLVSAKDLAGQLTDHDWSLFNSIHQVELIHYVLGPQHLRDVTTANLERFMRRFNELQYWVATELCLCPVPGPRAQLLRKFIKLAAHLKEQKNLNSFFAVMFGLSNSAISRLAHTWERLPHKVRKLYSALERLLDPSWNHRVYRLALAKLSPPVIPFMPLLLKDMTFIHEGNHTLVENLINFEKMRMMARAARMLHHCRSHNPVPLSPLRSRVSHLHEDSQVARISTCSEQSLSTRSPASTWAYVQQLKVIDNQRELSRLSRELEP
In short: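 Released BODIPY-GDP fluoresces less than Rap1-bound BODIPY-GDP; the signal is followed at 480/540 nm at 5-min intervals over 30 min, after 5 min at room temperature. Reactions contain 100 nM EPAC1, 250 nM RAP1B-BODIPY-GDP and 50 uM GDP; results are normalized to ATA and DMSO.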

[5] = target: Rap guanine nucleotide exchange factor 3 (Homo sapiens) (UniProt O95398); experiment: Confirmatory qHTS for agonist of cAMP-regulated guanine nucleotide exchange factor 3 (EPAC1) (AID 1645881);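 note: EPAC1 catalysed release of BODIPY-GDP from Rap1B seen as fluorescence loss; 100% = effect of cAMP agonist control; nearly all actives have a fitted effect of over 75% in size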
[6] = target: Rap guanine nucleotide exchange factor 4 (Homo sapiens) (UniProt Q8WZA2); experiment: Confirmatory qHTS for agonist of cAMP-regulated guanine nucleotide exchange factor 4 (EPAC2) (AID 1645884);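 note: nucleotide exchange releases bodipy-GDP from Rap1 and this lowers its fluorescence; % is set by controls: 0 for no effect and ±100 for the full control effect; nearly all actives have a fitted effect of over 65% in size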
Rap guanine nucleotide exchange factor 4 (Homo sapiens), sequence (Q8WZA2 whole entry, looked up): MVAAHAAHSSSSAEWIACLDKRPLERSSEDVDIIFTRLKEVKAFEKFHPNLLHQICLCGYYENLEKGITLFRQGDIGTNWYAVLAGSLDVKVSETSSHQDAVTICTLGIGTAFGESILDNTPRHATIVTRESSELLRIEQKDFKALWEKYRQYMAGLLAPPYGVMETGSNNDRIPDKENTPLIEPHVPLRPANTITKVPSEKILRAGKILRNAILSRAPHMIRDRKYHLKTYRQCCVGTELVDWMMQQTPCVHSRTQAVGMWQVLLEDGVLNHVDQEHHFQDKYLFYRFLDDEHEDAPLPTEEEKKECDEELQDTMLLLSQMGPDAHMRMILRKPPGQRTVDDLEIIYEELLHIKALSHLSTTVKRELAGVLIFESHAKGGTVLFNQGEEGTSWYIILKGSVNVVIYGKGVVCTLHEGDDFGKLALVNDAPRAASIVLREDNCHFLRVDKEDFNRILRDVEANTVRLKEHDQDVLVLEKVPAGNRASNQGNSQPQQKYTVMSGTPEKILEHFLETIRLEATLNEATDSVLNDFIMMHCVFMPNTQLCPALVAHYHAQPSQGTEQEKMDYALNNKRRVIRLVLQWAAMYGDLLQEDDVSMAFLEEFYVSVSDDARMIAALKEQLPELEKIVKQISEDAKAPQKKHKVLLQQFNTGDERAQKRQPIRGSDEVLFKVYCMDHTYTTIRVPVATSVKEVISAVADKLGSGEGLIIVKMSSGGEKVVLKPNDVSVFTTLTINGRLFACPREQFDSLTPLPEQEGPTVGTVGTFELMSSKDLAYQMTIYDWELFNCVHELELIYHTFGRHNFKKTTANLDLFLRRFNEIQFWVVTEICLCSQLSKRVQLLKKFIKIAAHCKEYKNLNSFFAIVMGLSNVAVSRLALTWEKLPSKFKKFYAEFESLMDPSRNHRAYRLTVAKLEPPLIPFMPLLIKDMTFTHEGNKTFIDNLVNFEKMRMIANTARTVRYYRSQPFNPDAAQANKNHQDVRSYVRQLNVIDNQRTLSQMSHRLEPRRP

[7] = target: Rap guanine nucleotide exchange factor 4 (Homo sapiens) (UniProt Q8WZA2); experiment: Confirmatory qHTS for antagonist of cAMP-regulated guanine nucleotide exchange factor 4 (EPAC2) (AID 1645885); note: nearly all actives have a fitted effect of over 25% in size; note: potency is the fitted concentration of half-maximal effect
[8] = target: Lysosomal acid glucosylceramidase (Homo sapiens) (UniProt P04062); experiment: Glucocerebrosidase-p2 (AID 348; in the data active = potency below about 10 µM; note: potency is the fitted concentration of half-maximal effect); details: purified GBA, blue fluorogenic substrate, 40 min
Lysosomal acid glucosylceramidase (Homo sapiens), sequence (P04062 whole entry, looked up): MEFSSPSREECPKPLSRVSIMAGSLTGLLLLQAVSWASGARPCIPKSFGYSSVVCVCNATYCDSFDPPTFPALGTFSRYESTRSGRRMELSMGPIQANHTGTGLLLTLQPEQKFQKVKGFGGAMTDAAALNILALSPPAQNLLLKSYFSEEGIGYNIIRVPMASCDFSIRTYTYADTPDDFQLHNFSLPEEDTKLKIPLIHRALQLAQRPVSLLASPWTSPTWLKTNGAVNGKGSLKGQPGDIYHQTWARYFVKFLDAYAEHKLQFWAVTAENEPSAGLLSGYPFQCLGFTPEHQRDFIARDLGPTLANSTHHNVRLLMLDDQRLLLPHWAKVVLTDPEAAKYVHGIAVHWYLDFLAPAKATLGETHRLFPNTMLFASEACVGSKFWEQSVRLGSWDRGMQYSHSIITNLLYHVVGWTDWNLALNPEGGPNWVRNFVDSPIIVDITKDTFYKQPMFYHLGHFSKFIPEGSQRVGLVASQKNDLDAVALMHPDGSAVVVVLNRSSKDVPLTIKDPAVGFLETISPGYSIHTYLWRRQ
In short: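 Normal human glucocerebrosidase (0.2 nM) with blue fluorogenic substrate (80 uM final) in citrate/phosphate pH 5.9 with 10mM sodium taurocholate, 0.01% tween-20; 40 min RT, NaOH/glycine stop; fluorescence Ex 365/Em 440; AC50 from a titration from 0.6 nM upwards.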

[9] = target: Cytochrome P450 1A2 (Homo sapiens) (UniProt P05177); experiment: p450-cyp1a2 (AID 410; calls by dose curve; note: potency is the fitted concentration of half-maximal effect)
In short: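 Luminescent demethylation readout: Luciferin-ME (100uM, equal to Km) turned over by 20nM CYP1A2 for 60 min at room temperature after NADPH regeneration addition, following 10 min compound preincubation. Normalization used 57 uM furafylline as full inhibition.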

[10] = NFAT Signaling Pathway (AID 444; active = well fitted curve in either direction with a large enough effect, not every such curve was filed as active;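 note: carbachol stimulus at about its EC50 of 1 µM final; % is set by controls: 0 for no effect and ±100 for the full control effect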); details: Jurkat NFAT-bla M1, carbachol, beta-lactamase ratio, 5 h; at 7.69 µM (top of the series) unless noted
In short: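 Jurkat cells with NFAT-driven β-lactamase reporter and co-expressed M1 receptor, stimulated with carbachol (final 1 uM, ~EC50), compound titration, 5 h at 37 °C. CCF4 loaded 1 h at RT; 460/530 nm ratio gave %activity and AC50.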

[11] = Stat Signaling Pathway (AID 446; active = well fitted curve in either direction with a large enough effect, not every such curve was filed as active;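 note: ME-180 cervical cancer cells given 40 pM IL-6 alongside compound; SIE-controlled beta-lactamase reporter measured as 460/530 nm FRET emission ratio; % is set by controls: 0 for no effect and ±100 for the full control effect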)
In short: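 Normalization used AC90 stimulation (300 pM IL-6) and AC90 inhibition (125 nM pan-JAK inhibitor at 40 pM IL-6). The underlying signal is SIE-driven beta-lactamase in ME-180 cells after 5 h IL-6 exposure with compound.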

[12] = target: Glucocorticoid receptor (Homo sapiens) (UniProt P04150); experiment: GR-GFP Redistribution (AID 450;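 active = compounds whose dose series gives a full or clear partial fitted curve of increased nuclear translocation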; note: potency is the fitted concentration of half-maximal effect); details: U2OS GR-GFP nuclear translocation, laser cytometry, 2 h
Glucocorticoid receptor (Homo sapiens), sequence (P04150 whole entry, looked up, the tested form may be a part): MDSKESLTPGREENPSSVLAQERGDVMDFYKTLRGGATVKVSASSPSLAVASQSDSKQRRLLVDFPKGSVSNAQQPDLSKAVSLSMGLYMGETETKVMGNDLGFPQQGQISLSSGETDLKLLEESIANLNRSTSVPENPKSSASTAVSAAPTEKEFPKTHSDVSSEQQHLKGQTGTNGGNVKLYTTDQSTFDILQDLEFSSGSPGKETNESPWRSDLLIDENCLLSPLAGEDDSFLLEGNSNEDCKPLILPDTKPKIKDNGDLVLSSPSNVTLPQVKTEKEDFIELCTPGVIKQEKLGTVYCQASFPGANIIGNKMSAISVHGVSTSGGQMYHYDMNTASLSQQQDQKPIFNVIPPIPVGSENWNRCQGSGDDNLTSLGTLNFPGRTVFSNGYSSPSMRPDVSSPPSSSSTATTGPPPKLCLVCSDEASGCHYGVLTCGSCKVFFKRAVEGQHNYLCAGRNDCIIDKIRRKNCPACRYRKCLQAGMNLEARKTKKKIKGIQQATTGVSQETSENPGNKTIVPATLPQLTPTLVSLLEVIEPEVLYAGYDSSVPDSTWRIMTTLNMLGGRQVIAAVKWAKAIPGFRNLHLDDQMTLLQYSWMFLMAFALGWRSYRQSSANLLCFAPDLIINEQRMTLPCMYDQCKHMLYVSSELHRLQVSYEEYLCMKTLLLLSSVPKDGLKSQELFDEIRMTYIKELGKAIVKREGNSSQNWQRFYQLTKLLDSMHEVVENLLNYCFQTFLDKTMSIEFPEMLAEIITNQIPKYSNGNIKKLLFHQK

[13] = target: Glucocorticoid receptor (Homo sapiens) (UniProt P04150); experiment: GR-EFC Redistribution (AID 451; calls by dose curve; note: potency is the fitted concentration of half-maximal effect); details: CHO-K1 GR-EFC translocation, beta-gal luminescence, 2 h
In short: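 CHO-K1 cells expressing nuclear EA and GR-ED fragments of b-gal; compounds titrated up to 46 uM final, 2 h at 37 C. GR nuclear translocation read as complemented b-gal luminescence after 1 h RT detection.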

[14] = target: Mitogen-activated protein kinase 10 (Mus musculus) (UniProt Q61831); experiment: JNK3 AlphaScreen Assay (AID 530; active = well fitted curve in either direction with a large enough effect, not every such curve was filed as active;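 note: kinase came from lysate of stimulated human HepG2 cells; signal reports phosphorylation of biotinylated GST-cJun 1-79 at Ser73 with 10 µM ATP; % is set by controls: 0 for no effect and ±100 for the full control effect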)
In short: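 Activity was read by AlphaScreen after JNK3-containing HepG2 lysate (cytokine pre-activated) phosphorylated biotinylated GST-cJun with 10 uM ATP at room temperature. Phospho-Ser73 cJun antibody with Protein-A acceptor beads provided detection.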

[15] = target: 3',5'-cyclic-AMP phosphodiesterase 4B (Homo sapiens) (UniProt Q07343); experiment: qHTS Assay for Inhibitors of PDE-IV (AID 607; active = well fitted activation curve with a large enough effect in the main read-out, with a control signal flat, not every such curve was filed as active; note: % of control where 0% means no effect)
3',5'-cyclic-AMP phosphodiesterase 4B (Homo sapiens), sequence (Q07343 whole entry, looked up): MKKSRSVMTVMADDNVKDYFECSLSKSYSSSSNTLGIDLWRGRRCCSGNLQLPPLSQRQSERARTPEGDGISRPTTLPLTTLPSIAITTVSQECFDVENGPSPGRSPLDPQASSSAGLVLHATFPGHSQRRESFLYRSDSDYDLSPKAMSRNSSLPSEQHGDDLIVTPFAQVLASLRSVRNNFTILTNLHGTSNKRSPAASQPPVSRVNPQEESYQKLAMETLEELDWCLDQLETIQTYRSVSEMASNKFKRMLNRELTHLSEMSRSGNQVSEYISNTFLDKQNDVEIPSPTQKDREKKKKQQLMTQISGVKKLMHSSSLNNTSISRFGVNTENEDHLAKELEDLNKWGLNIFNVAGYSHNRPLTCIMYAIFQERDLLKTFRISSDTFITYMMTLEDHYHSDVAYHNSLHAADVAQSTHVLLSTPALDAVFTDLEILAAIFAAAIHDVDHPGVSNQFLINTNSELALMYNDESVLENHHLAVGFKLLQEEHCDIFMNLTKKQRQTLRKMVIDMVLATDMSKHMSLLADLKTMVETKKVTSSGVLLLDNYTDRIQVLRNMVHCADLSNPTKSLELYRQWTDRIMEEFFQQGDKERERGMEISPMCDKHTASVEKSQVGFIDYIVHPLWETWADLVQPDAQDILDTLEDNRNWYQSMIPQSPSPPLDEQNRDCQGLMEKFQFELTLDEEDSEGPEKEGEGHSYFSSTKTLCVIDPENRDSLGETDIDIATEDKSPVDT
In short: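 HEK293 ACTOne cells with CNG channel (1000/well), endogenous PDE4; membrane potential dye, compounds up to 22.9 uM final. Fluorescence Ex 535/Em 590; RO 20-1724 (100 uM final) as reference.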

[16] = target: DNA dC->dU-editing enzyme APOBEC-3G (Homo sapiens) (UniProt Q9HC16); experiment: qHTS for inhibitors of Vif-A3G interactions: Validation (AID 588379); note: 0% is about no effect
DNA dC->dU-editing enzyme APOBEC-3G (Homo sapiens), sequence (Q9HC16 whole entry, looked up): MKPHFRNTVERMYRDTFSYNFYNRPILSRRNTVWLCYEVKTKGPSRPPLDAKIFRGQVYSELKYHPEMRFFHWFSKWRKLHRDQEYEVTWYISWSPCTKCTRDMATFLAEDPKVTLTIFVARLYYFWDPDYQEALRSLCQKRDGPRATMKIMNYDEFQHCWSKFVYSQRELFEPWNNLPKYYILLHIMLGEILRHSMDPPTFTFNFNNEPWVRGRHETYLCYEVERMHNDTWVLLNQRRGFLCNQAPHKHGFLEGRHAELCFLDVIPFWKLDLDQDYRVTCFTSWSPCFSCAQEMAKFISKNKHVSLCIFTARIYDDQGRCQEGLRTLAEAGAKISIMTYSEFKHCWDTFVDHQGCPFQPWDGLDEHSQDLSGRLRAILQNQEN
In short: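 Yellow fluorescence (Ex 488, Em 500-530) of Vif-coexpressing HeLa A3G-eYFP cells, scanned by Acumen cytometer, reports blocked A3G degradation. Cells plated at 700/well overnight at 37 deg C before compound addition, then a further overnight compound incubation at 37 deg C.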

[17] = target: Rap guanine nucleotide exchange factor 3 (Homo sapiens) (UniProt O95398); experiment: Counterscreen qHTS for antagonist of cAMP-regulated guanine nucleotide exchange factor 3 (EPAC1) (AID 1645888); note: % of control where 0% means no effect
In short: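 Rap1B–BODIPY-GDP (250 nM) with 50 uM GDP; compounds pin-transferred to 9.74 nM–152 uM final (activator) or from 7.32 nM upwards (inhibitor). Fluorescence Ex/Em 480/540 nm read at 5 and 30 min, then after adding cAMP or buffer, at room temperature.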

[18] = AP1 Signaling Pathway (AID 357; active = well fitted curve in either direction with a large enough effect, not every such curve was filed as active;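 note: ME-180 reporter cells stimulated with EGF at its EC50 level; % is set by controls: 0 for no effect and ±100 for the full control effect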); details: ME-180 AP-1-bla reporter, EGF-induced, beta-lactamase ratio, 5 h; at 7.69 µM (top of the series) unless noted
In short: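 Cells are seeded overnight, exposed to compound titrations and an EC50 level of EGF for 5 hours at 37 °C, then loaded with CCF4 dye for 2.5 hours. Beta-lactamase activity under the AP-1 element is read as a blue/green ratio.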

[19] = qHTS Assay for Identification of Small Molecule Agonists for Hypoxia Response Element Signaling Pathway (AID 914; active = well fitted activation curve with a large enough effect in the signal ratio, with a control signal flat, not every such curve was filed as active; the % refers to the signal ratio; note: potency is the fitted concentration of half-maximal effect); details: ME-180 (cervical carcinoma) HRE-bla reporter, beta-lactamase ratio, CoCl2, 17 h; activation: stronger effect = higher value
In short: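 AC50 values come from titration-series %Activity, taken as the 460/530nm ratio of CCF4 fluorescence (excitation 405nm). CellSensor HRE-bla ME-180 cells were treated 17 hours at 37 C with compound plus an EC50 level of CoCl2.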

COc1cc2c(cc1OC)C1C(=O)c3ccc4c(c3OC1CO2)C=CC(C)(C)O4 (stereo unspecified)
inactive: Potency [2] | Potency [3] | Potency [4] | Potency [5] | Potency [6] | Potency [7]
active: Potency [1] 31.6 µM

COc1ccc(Oc2ncc3nc(CCc4ccccc4)c(=O)n(CCC#N)c3n2)cc1
inactive: Potency [8] > 11.4 µM | activity change, negative = inhibition [10] 3.1% | outcome [11] | Potency [12] > 9.22 µM | Potency [13] > 46 µM | Potency [14] | Potency [15] | Potency [4] | Potency [5] | Potency [6] | Potency [7]
active: Potency [9] 6.31 µM | Potency [1] 1.58 µM

C=C1CCC(O)C/C1=C\C=C1/CCCC2(C)C1CCC2C(C)CCCC(C)C (stereo unspecified)
inactive: outcome [16] | Potency [5] | Potency [6]
active: Potency [4] 55.9 µM | Potency [7] 39.3 µM

O=[N+]([O-])c1ccccc1O[C@@H]1O[C@H](CO)[C@H](O)[C@H](O)[C@H]1O
inactive: Potency [4] | Potency [5] | Potency [6] | Potency [17]

CN1CCN(c2ncc3nc(-c4cn(C)c5ccccc45)c(=O)n(CCC#N)c3n2)CC1
inactive: activity change, negative = inhibition [18] -1.18% | activity change, negative = inhibition [10] 23.5% | Potency [12] > 9.22 µM | Potency [15] | Potency [4] | Potency [5] | Potency [6] | Potency [7]
active: Potency [19] 3.16 µM

CCCCOc1ccc(NS(=O)(=O)c2ccc(-n3cnnn3)cc2)cc1
inactive: Potency [4] | Potency [5] | Potency [6] | Potency [17]

CCOC(=O)C1Nc2c(F)cc(C)cc2C2c3ccccc3CC12 (stereo unspecified)
inactive: Potency [4] | Potency [5] | Potency [6] | Potency [17]

COc1ccccc1C(=O)C1CCCN(C(=O)c2ccc3c(c2)OCCO3)C1 (stereo unspecified)
inactive: Potency [4] | Potency [5] | Potency [6] | Potency [17]

Cc1nnc(SCC(=O)Nc2sccc2C#N)s1
inactive: Potency [4] | Potency [5] | Potency [6] | Potency [17]

Cc1cc(Nc2ccccc2)c2c([N+](=O)[O-])ccc(C)c2n1
inactive: Potency [4] | Potency [5] | Potency [6] | Potency [17]

CCSc1nc(-c2ccccc2)nc2c1CCCC2
inactive: Potency [4] | Potency [5] | Potency [6] | Potency [17]

Cc1ccc(S(=O)(=O)Nc2ccccc2C(=O)Nc2nc(-c3ccc(F)cc3)cs2)cc1
active: Potency [4] 42.6 µM
inactive: Potency [5] | Potency [6] | Potency [17]
